# High-throughput results: PubChem BioAssay, National Center for Advancing Translational Sciences (NCATS)
# Hits are enriched below; roughly 5.8% of the tested compounds scored in any of these assays.
# uPA surface inh = cell surface uPA generation inhibition; cell surface uPA generation assay, qHTS; Potency, µM (doses to about 38.3 µM), actives largely listed as inhibitors; 0.31% of 330,000 active; AID 540303; active = well fitted inhibition curve with a large enough effect; inconclusive = small, poorly fitted or top-dose-only effect; inactive = no such curve, though single readings can be large or run the other way; tested in mouse RAW 264.7 cells; note: nearly all actives have a fitted effect of over 55% in size
# VP16 counter = counter-screen for ROR gamma inhibitors: Gal4-VP16 reporter | 3.5% of 310,000 active | Potency, µM (series often up to 53.6 µM), most hits filed as inhibitors | Drosophila S2 Gal4-VP16 UAS-luciferase, luminescence, 20 h;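 note: Gal4-VP16 expression switched on by copper sulfate through the metallothionein promoter; nearly all actives have a fitted effect of over 50% in size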
# TRPV1 agonist = activates the human vanilloid receptor TRPV1 | TRPV1-expressing cells, Fluo-8 calcium influx, agonist mode | activation, % at 8.33 µM | 0.19% of 320,000 active | AID 540275; in the data active = activation above about 80%; inconclusive = between about 30% and that limit
# Target sequence (Q8NER1 whole entry, looked up): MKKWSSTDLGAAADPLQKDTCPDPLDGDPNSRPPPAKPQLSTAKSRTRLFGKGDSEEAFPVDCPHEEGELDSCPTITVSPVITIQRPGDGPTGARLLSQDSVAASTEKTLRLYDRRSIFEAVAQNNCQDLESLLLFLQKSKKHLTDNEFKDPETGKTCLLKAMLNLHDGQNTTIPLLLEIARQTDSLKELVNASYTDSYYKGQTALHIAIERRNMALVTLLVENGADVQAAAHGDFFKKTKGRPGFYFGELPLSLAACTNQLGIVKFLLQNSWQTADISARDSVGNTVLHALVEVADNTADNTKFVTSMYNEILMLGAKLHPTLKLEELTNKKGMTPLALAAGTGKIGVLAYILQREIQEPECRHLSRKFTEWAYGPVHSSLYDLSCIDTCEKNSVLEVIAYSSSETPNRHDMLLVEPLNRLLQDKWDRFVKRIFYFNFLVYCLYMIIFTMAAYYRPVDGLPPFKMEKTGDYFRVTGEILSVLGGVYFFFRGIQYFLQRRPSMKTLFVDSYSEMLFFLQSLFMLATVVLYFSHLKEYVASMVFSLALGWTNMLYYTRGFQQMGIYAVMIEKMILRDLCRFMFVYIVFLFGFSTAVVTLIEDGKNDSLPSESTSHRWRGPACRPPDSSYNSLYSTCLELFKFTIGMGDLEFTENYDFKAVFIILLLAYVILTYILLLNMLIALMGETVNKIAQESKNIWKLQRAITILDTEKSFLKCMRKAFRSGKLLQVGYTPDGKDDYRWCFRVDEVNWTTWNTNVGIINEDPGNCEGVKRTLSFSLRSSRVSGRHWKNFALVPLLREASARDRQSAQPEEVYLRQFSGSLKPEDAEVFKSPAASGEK
#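 TRPV1-expressing cells were cultured overnight at 35.5C and loaded with Fluo-8 calcium dye for 40 to 90 min at room temperature. After a 10 s baseline, compound was added and calcium influx was read kinetically for 3 min (ex 480/em 520 nm).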
# TRPV1 potentiator = human TRPV1 potentiation; TRPV1-expressing cells, Fluo-8 calcium influx, capsaicin EC20 potentiation; potentiation, % at 8.33 µM; 0.02% of 320,000 active; in the data active = potentiation above about 80%; inconclusive = between about 30% and that limit
#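 TRPV1-expressing cells were cultured overnight at 35.5C and loaded with Fluo-8 calcium dye for 40 to 90 min at room temperature. After a 10 s baseline, compound was added and calcium influx was read kinetically for 3 min (ex 480/em 520 nm).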
# RORg inh = ROR gamma (mouse) transcription inhibition | P51450 | Drosophila S2 Gal4-RORgamma UAS-luciferase reporter, 20 h | Potency, µM (titrated, usually from 53.6 µM), usual class: inhibitors | 5.4% of 310,000 active; note: nearly all actives have a fitted effect of over 60% in size
#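 Drosophila S2 cells stably expressing Gal4-DBD/mouse RORγ fusion under metallothionein promoter plus UAS-luciferase; compound 1 h, then 700 uM CuSO4 induction for 20 h at ambient temperature; inhibition read as reduced luminescence.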
# Numbers stand for hits; n = inactive; u = inconclusive; x = not tested or not shown; [ ] = another dose, or the depositor's remark. Unless noted, calls come from the whole dose curve; as a rule, active = well fitted curve in the direction sought with a large enough effect; inconclusive = small, poorly fitted or top-dose-only effect, or another doubt; inactive = no such curve, though single readings can be large; an effect the other way counts as inactive or inconclusive.
SMILES,uPA surface inh,VP16 counter,TRPV1 agonist,TRPV1 potentiator,RORg inh
O=C(N/N=C/c1cn(-c2ccccc2)nc1-c1ccc(F)cc1)c1ccc(Br)o1,n,2.51µM,n,n,1.78µM
Cc1cc(C(F)(F)F)nc(Nc2nc(C)c3ccccc3n2)n1,n,u,n,n,6.31µM
CCCNC(=O)NCCc1c(C)[nH]c2ccccc12,n,n,x,x,n
Oc1ccc2ccccc2c1C=NNc1ccccn1,n,x,x,x,x
COc1ccc(-c2csc(Nc3cc(C)ccn3)n2)cc1C,n,n,u,n,u
O=C(Cn1cncn1)N/N=C/c1ccncc1,n,n,n,u,n
CC(C)NC(=O)C(OC(=O)c1ccccc1)C(OC(=O)c1ccccc1)C(=O)O (stereo not drawn),n,n,n,n,n
Cc1cccc(OCC(=O)Nc2ccncc2)c1C,n,3.2µM,n,n,u
O=c1[nH]c(S)nc2sc3c(c12)CCCC3,n,n,n,n,13µM
O=C(Cn1cncn1)N/N=C/c1ccccc1O,n,u,n,n,8.9µM
COc1ccc(-c2cc(=O)c3ccc(F)cc3[nH]2)cc1,x,n,x,x,n
O=C(Nc1ncnc2sc3c(c12)CCCCC3)c1ccco1,n,u,n,n,u
CC(C)Oc1ccc(C(=O)Nc2nnc(SCC(=O)N3CCOCC3)s2)cc1,n,1.8µM,n,n,3.2µM
Cc1cc(Cl)cc(C)c1OCCCCn1ccnc1,x,n,n,n,11µM
S=c1[nH]nc(COc2ccc(Cl)cc2)o1,x,u,n,n,6.3µM
COc1cc2c(cc1OC)C(C)N(C(=O)c1cc(C)on1)CC2 (stereo not drawn),n,n,n,n,n
Cc1cc2c(cc1C)N(C(=O)CSC1=NCCS1)C(C)(C)c1ssc(=S)c1-2,n,n[0.365 µM],n,n,4µM
COC(=O)c1cc(C(=O)Nc2nnc(CC(C)C)s2)cc([N+](=O)[O-])c1,n,22.4µM,n,n,12.6µM
CCC1(C)Cc2c(sc3nc(SC)[nH]c(=S)c23)CO1 (stereo not drawn),n,6.3µM,n,n,u
O=C(CCCSc1nc2ccccc2[nH]1)N1CCN(c2ccccc2)CC1,n,n,n,n,n
O=C(Nc1nnc(-c2ccco2)o1)c1ccc(N2C(=O)CCC2=O)cc1,n,u,n,n,11.2µM
CCNC(=S)NNC(=O)c1cc(-c2cccc(OCC)c2)nc2ccccc12,x,u,n,u,13µM
CCOC(=O)N1CCC(n2c(SCC(=O)N3CCCC3)nc3ccccc3c2=O)CC1,n,n,n,n,n
CC(C(=O)Nc1ccccc1-c1ccccc1)N(C)Cc1nc2ccccc2c(=O)[nH]1 (stereo not drawn),n,n,n,n,14µM
CC1(C)CC2CC(C)(CN2S(=O)(=O)c2ccc(C(=O)Nc3ccc(Cl)c(S(=O)(=O)N4CCOCC4)c3)cc2)C1 (stereo not drawn),n,13µM,n,n,u
SMILES,uPA surface inh,VP16 counter,TRPV1 agonist,TRPV1 potentiator,RORg inh
Brc1ccc(CNc2ccc3ncccc3c2)cc1,n,7.1µM,n,n,u
CS(=O)(=O)Nc1cccc(-c2nccc(-n3ccnc3)n2)c1,x,n,x,x,n
CC(C)=CCC/C(C)=C/C=C/C(C)=C/C=C/C(C)=C/C=C/C=C(C)/C=C/C=C(C)/C=C/C=C(\C)CCC=C(C)C,x,n,x,x,n[10 µM]
CCc1cccc(CC)c1N(COC)C(=O)Cn1cnc2ccccc21,n,n,n,n,10µM
Cc1c2oc3c(C)ccc(C(=O)N[C@@H]4C(=O)N[C@@H](C(C)C)C(=O)N5CCC[C@@H]5C(=O)N(C)CC(=O)N(C)[C@@H](C(C)C)C(=O)O[C@H]4C)c3nc-2c(C(=O)N[C@@H]2C(=O)N[C@@H](C(C)C)C(=O)N3CCC[C@@H]3C(=O)N(C)CC(=O)N(C)[C@@H](C(C)C)C(=O)O[C@H]2C)c(N)c1=O,x,n,x,x,u
Oc1[nH]c2ccccc2c1N=Nc1ccccn1,n,x,x,x,x
O=C1c2ccccc2C(=O)c2cc(S(=O)(=O)Nc3cccc4cccnc34)ccc21,x,n,x,x,0.89µM
Cc1ccc(NC(=S)N2CCCCCC2)cc1,n,u,x,x,u
Cc1ccc(C(=O)Nc2ccc(N3CCN(C)CC3)cc2)cc1,n,n,n,n,n
CCc1nc(N2CCCCC2C(=O)O)c2oc3ccccc3c2n1 (stereo not drawn),n,n,n,n,n
c1ccc(-c2noc(-c3ccco3)n2)nc1,n,u,n,n,u
COc1ccc(NC(=O)C(Cc2ccccc2)n2cccc2)cc1OC (stereo not drawn),n,n,n,n,n
CCCC[C@H](NC(C)=O)C(=O)N[C@H]1CC(=O)NCCCC[C@@H](C(N)=O)NC(=O)[C@H](Cc2c[nH]c3ccccc23)NC(=O)[C@H](CCCN=C(N)N)NC(=O)[C@@H](Cc2ccccc2)NC(=O)[C@H](Cc2cnc[nH]2)NC1=O,x,n,x,x,n
O=C(Nc1ccccc1C(=O)N/N=C/c1ccco1)c1ccc(Cl)cc1,n,4µM,u,n,2.8µM
CCN(Cc1cc(=O)n2ccsc2n1)Cc1nc2ccccc2c(=O)[nH]1,n,10µM,n,n,2.2µM
O=C(NCCNC(=O)c1ccco1)c1ccco1,n,n,n,n,16µM
CSC(N)=NCCCC(N)C(=O)O (stereo not drawn),x,n,x,x,n
O=S(=O)(CC(CN1CCCC1)N1CCCC1)c1ccc2ccccc2c1 (stereo not drawn),n,11.2µM,n,n,u
CCN(CC(=O)NCc1ccc(F)cc1)Cc1cc(=O)n2ccsc2n1,n,n,n,n,n
COc1ccc(NC(=S)N(CCc2c(C)[nH]c3ccc(C)cc23)Cc2ccco2)cc1,n,n,n,n,u
O=C(CCN1C(=O)C2CCCCC2C1=O)Nc1ccc(F)c(F)c1F (stereo not drawn),n,n,n,n,n
COc1ccc(-c2oc3cc(O[C@@H]4OC(CO)C(O)C(O)C4O)c(OC)c(O)c3c(=O)c2OC)cc1O (stereo partly drawn),x,n,x,x,u
Cc1cc(C(=O)CSc2nnc(N)s2)c(C)n1Cc1cccs1,n,11µM,n,n,8.9µM
CC(C)N1C(=O)N(c2cccc(Cl)c2)C(C)(O)CC1(C)C (stereo not drawn),n,n,n,n,7.9µM
Cc1ccc(-c2ccc(C3C(C#N)=C(N)Oc4n[nH]c(C)c43)o2)cc1 (stereo not drawn),n,11µM,n,n,n
SMILES,uPA surface inh,VP16 counter,TRPV1 agonist,TRPV1 potentiator,RORg inh
O=C(/C=C/c1cn(-c2ccccc2)nc1-c1cccnc1)c1ccco1,n,u,u,n,6.31µM
Oc1cccc(C=Nc2cccc3ccccc23)c1O,n,13µM,n,u,11µM
CN(C)/N=C/c1c(O)ccc2ccccc12,n,n,u,n,n
O=C(Nc1ccccn1)c1csc2c1CCCC2,n,u,n,n,n
CC(=O)NCCNc1nc(-c2ccccc2C(F)(F)F)nc2ccccc12,x,n,x,x,n
COc1ccc(CN2CCNC(=O)C2CC(=O)NCc2cc(C)n(C)n2)c(F)c1 (stereo not drawn),n,n,n,n,n
